Common to all, as to assay: NCI-60 one-dose screen, 48 h (100 = growth as untreated, 0 = no growth, -100 = all killed)
Common to all, as to settings: 10 µM

Assay [1] has as its system SK-MEL-2 melanoma.
Assay [2] concerns EKVX NSCLC.
Assay [3] concerns SN12C renal.
Assay [4] concerns UO-31 renal.
The test system of assay [5] is TK-10 renal.
The test system of assay [6] is ACHN renal.
The subject of assay [7] is CAKI-1 renal.
Assay [8] relates to MOLT-4 leukemia.
Assay [9] relates to SR leukemia.
Assay [10] concerns OVCAR-8 ovarian.
Assay [11] deals with OVCAR-5 ovarian.
In assay [12] the test system is OVCAR-4 ovarian.
In assay [13] the test system is SK-OV-3 ovarian.
The test system of assay [14] is IGROV1 ovarian.
For assay [15], the system named is OVCAR-3 ovarian.
The test system of assay [16] is HS 578T breast.
In assay [17] the test system is NCI/ADR-RES ovarian.
For assay [18], the system named is A498 renal.
For assay [19], the system named is CCRF-CEM leukemia.
In assay [20] the test system is RPMI-8226 leukemia.

The panel holds about 83,000 compounds, 20% with a hit somewhere; the sample as a whole holds those more often.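 Results are percent growth after 48 hours of single-concentration exposure. 100 means growth as in untreated cells, lower positive values show inhibition; negative values down to -100 show cell death.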 A number with no mark means an inactive call. Activity calls are given as the source filed them. Rule for the calls: active = growth percent below 10; inactive = the rest.

Results on nine compounds are retold here after PubChem BioAssay (NCI).

Take `CCOC(=O)c1sc2ncnc(Nc3ccc4c(cnn4C(=O)Nc4ccccc4)c3)c2c1C`: the growth in assay [1] is 85%; in assay [2], 84.3%; in assay [3] it was 61.3%; in [4], 87.6%; in assay [5] it was 78.6%; in assay [6] it was 87.6%. The growth in [7] was 83.9%; in [8], 91%; in assay [9], 27.9%; in assay [10], 51.7%; in assay [11], 98.9%; in assay [12] it was -1.84% (active). Besides, the growth was 73.2% in assay [13]; 87.1% in assay [14]; 67.8% in assay [15]; 41.6% in [16]; 49.2% in assay [17].
Take `Nc1cc(-c2ccc(Cl)cc2)nn1-c1nc2ccccc2nc1Cc1ccccc1`: the growth was 100% in [1]; 78.6% in [2]; 94.1% in [3]; 87% in assay [4]; 99.2% in [5]; 103% in assay [6]. In addition, the growth in [7] was 80.7%; in [10], 91.2%; in [11], 95%; in [13] it was 96.7%; in assay [14] it was 94.9%; in [17], 87.5%.
In the case of `CCOC(=O)c1cc(C(=O)c2cc(OC)cc(OC)c2)n2ncc3ccccc3c12`, the growth is 15.4% in assay [1]; 61.5% in assay [2]; 39.9% in [3]; 19% in assay [4]; -8.97% (active) in assay [5]; 2.48% (active) in assay [6]. Moreover, the growth in assay [18] was 16.5%; in [19], 23.5%; in assay [8], 29%; in assay [9], 4.68% (active); in assay [20], 33%; in assay [10] it was 34.4%. The growth in assay [11] was 55.2%; in assay [12] it was -18% (active); in assay [13], 37.6%; in assay [14], 43.5%; in assay [15] it was -13.5% (active); in assay [16], 17.8%. Besides, the growth in assay [17] was 19.1%.
With `CN(C)CCCOc1cccc(NC2=C(Cl)C(=O)C(Nc3cccc(OCCCN(C)C)c3)=C(Cl)C2=O)c1`, the growth was -65.6% (active) in assay [1]; -95.8% (active) in assay [2]; -69.2% (active) in assay [3]; -92.7% (active) in assay [4]; -99.3% (active) in assay [5]; -98.3% (active) in assay [6]. The growth was 44.5% in assay [18]; -37.6% (active) in assay [19]; -37.1% (active) in assay [8]; -9.52% (active) in assay [9]; -47.5% (active) in assay [20]; -80.1% (active) in assay [10]. In addition, the growth is -47.9% (active) in assay [11]; -98.8% (active) in [12]; 98.2% in [13]; -67.4% (active) in assay [14]; -96% (active) in [15]; -2.49% (active) in assay [16].
As for `Cc1ccc(NCCN(C)CC(C)O)c2c(=O)c3ccc(Cl)cc3sc12` (stereo unspecified), the growth in assay [1] is 66.8%; in assay [2] it was 78.5%; in assay [3] it was 49.8%; in assay [4] it was 51.5%; in [5], 79.1%; in assay [6], 44.6%. Moreover, the growth is 73.8% in assay [18]; 20.4% in assay [19]; 16.2% in assay [8]; -28.9% (active) in [9]; -8.72% (active) in [20]; 58.1% in assay [10]. Also, the growth in [11] is 77.9%; in assay [12], 67.9%; in assay [13], 91.6%; in assay [14] it was 39.8%; in [15], 73.3%; in assay [16], 58.6%. The growth in assay [17] is 57.8%.
Regarding `COc1cc2c3c(n(C4CCNCC4)c(=O)c2cc1OC)-c1cc2c(cc1C3=O)OCO2`, the growth is 76.4% in assay [1]; -68.4% (active) in [2]; -69% (active) in assay [3]; -70.2% (active) in [4]; 76% in [5]; -81.7% (active) in assay [6]. Also, the growth in assay [7] is 21.4%; in [8], -27.1% (active); in [9] it was -24.4% (active); in [10], -43.1% (active); in [11], -66.8% (active); in [12], -23.4% (active). Further, the growth is -42.2% (active) in [13], -57.1% (active) in [14], -88.9% (active) in [15] and -39.8% (active) in assay [17].
Turning to `Nc1ccc(-c2cccs2)cc1NC(=O)c1ccc(CCCC(=O)Nc2ccc(C3CC3N)cc2)cc1` (stereo unspecified), the growth in assay [1] is 69.6%; in [2], 73.9%; in assay [3] it was 80.3%; in [4], 75.8%; in assay [5] it was 55.6%; in [6], 83.5%. In addition, the growth is 88.7% in assay [7]; 47% in assay [8]; -10.5% (active) in [9]; 86.2% in assay [11]; 93% in assay [12]; 68% in [13]. Besides, the growth was 80.9% in assay [14], 63% in [15], 75.5% in assay [16] and 87.5% in [17].
In the case of `N#Cc1c(-c2ccc(Cl)cc2)n(O)c2ccccc12`, the growth was 8.25% (active) in [1]; 30.2% in assay [2]; 16.1% in assay [3]; 11% in assay [4]; 66.6% in assay [5]; 35.4% in assay [6]. For the same compound, the growth in assay [7] is 20.7%; in assay [8], 18.1%; in assay [10] it was 26.1%; in assay [11] it was 66%; in assay [12], 26.5%; in [13] it was 12.9%. The growth in assay [14] is 4.22% (active); in assay [15], 4.13% (active); in assay [16], -21.6% (active); in assay [17], 2.73% (active).
For the compound `CCN1CCN(CCC(=O)Nc2cccc(-n3cc(-c4ccncc4)c(-c4ccc(Cl)c(OC)c4)n3)c2)CC1`, the growth in assay [1] was -19.5% (active); in assay [2], 54.5%; in assay [3], 38.8%; in assay [4], 34.6%; in assay [5], 44.7%; in assay [6], 37.2%. Moreover, the growth was -14.1% (active) in [18]; 1.32% (active) in assay [19]; 2.89% (active) in [8]; -12.3% (active) in assay [9]; -38.8% (active) in assay [20]; 24.2% in assay [10]. In addition, the growth in assay [11] is 37.6%; in assay [12], 43.1%; in assay [13], 39.2%; in [14] it was 47.2%; in [15] it was 7.41% (active); in assay [16] it was 13.1%.
